Screen size: about 400,000 compounds; about 1,900 (0.47%) were called active. Roughly 14% stayed inconclusive and do not appear here. No rule for the calls is given here. The entries come from a sample that favours actives as a whole.

Sequence of Ataxin-2 (Homo sapiens) (Q99700 whole entry): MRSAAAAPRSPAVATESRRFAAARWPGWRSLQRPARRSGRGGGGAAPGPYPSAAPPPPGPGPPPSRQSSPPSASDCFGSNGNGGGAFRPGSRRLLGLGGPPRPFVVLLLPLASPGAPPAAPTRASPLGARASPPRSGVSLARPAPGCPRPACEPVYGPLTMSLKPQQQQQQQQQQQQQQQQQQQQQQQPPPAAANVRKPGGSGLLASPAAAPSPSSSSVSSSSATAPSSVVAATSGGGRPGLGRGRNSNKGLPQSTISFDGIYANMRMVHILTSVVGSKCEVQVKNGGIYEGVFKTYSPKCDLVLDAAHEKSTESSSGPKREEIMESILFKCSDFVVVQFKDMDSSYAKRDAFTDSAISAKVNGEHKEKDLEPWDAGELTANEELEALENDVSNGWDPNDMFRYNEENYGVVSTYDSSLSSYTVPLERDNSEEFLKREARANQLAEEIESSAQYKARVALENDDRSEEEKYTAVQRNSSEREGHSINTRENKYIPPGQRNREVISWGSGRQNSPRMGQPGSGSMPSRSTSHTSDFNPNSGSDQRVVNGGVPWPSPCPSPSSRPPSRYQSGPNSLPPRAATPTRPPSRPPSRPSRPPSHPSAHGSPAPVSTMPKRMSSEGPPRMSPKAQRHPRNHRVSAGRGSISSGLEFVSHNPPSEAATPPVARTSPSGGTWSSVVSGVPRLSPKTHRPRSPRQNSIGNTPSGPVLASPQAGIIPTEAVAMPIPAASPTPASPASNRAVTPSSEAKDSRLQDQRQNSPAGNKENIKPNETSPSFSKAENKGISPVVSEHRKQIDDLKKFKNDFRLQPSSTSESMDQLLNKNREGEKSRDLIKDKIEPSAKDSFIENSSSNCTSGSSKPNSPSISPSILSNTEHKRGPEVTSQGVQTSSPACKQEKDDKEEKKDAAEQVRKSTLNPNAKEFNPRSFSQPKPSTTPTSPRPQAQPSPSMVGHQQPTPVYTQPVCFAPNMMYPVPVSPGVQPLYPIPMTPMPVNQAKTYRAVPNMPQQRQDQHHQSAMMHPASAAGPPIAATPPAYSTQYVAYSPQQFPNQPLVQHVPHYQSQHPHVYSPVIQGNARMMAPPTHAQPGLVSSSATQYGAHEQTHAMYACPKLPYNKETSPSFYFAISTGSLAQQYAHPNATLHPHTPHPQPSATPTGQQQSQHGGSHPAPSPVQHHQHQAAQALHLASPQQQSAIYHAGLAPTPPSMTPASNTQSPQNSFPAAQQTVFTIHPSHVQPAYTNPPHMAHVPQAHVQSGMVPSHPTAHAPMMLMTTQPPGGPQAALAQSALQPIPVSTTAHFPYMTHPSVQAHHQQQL

The experiment has as its target Ataxin-2 (Homo sapiens) (UniProt Q99700). The experiment can be described thus: qHTS for Inhibitors of ATXN expression. Type of experiment: functional.
In the case of `CCOC(=O)[C@]12Cc3cc(C)ccc3[C@H]1N(C(C)C)C(=O)c1ccccc12`, the Potency is 11.2 µM (active). To `COc1ccc(C(c2nnnn2Cc2ccccc2)N2CCC(n3c(O)nc4ccccc43)CC2)cc1` (stereo not given) belongs 15.8 µM (active); to `O=C1NCN(c2ccccc2)C12CCN(C(c1ccccc1OC(F)(F)F)c1nnnn1Cc1ccccc1)CC2` (stereo not given), 39.8 µM (active). To `COc1cccc(C(c2nnnn2-c2ccc3c(c2)OCCO3)N2CCC3(CC2)C(=O)NCN3c2ccccc2)c1OC` (stereo not given) belongs 39.8 µM (active); to `Cc1c(C)n(O)c2ccc3nonc3c12`, “inactive”; to `COCCNC(=O)c1c(N)n(Cc2ccco2)c2nc3ccccc3nc12`, “inactive”. Turning to `O=C(NCCc1ccccc1)[C@@H]1CC=C[C@@H]2CCN(Cc3ccc(Cl)c(Cl)c3)C(=O)[C@@H]21`, the Potency was 25.1 µM (active). The value for `CC(=O)O[C@H]1CCC2C3CCC4=CC(=O)CCC4=C3C=C[C@@]21C` (stereo not given in full) was “inactive”; that for `O=C(c1ccc(-c2ccccc2)c(F)c1)C1CCCN(CCO)C1` (stereo not given) was “inactive”; that for `COc1cc(/C=C/c2nc3ccccc3c(=O)n2-c2ccccc2O)ccc1O` was “inactive”. Take `CCn1nc(-c2ccccc2)nc2c(=O)n(C)c(=O)nc1-2`: the Potency was 20 µM (active). As for `NP(=O)(Oc1ccc(Cl)cc1)Oc1ccc(Cl)cc1`, the Potency result is “inactive”. With `CC[C@H](C)/C=C(C)/C=C/C1=CC2=C(Cl)C(=O)[C@](C)(OC(C)=O)C(=O)C2=CO1`, the Potency is 28.2 µM (active). As for `Nc1c(C(=O)Nc2ccc(Cl)cc2)sc2nc3c(cc12)N1CCC3CC1`, the Potency entry was “inactive”. As to `Cc1nc2ccc(N3CCN(C)CC3)cc2nc1C`, the Potency entry is “inactive”. For `CN1CCN(c2ccc([N+](=O)[O-])c3no[n+]([O-])c23)CC1`, the Potency is 7.08 µM (active). With `CCC(Nc1ccccc1N)=C1C(=O)NC(=O)NC1=O`, the Potency entry was “inactive”. As to `Clc1ccc(COC(Cn2ccnc2)c2ccc(Cl)cc2Cl)cc1` (stereo not given), the Potency is 39.8 µM (active). On to `Cc1ccc(N/N=C/C=C/c2ccco2)cc1`, for which the Potency result is “inactive”. The value for `O=C1NC(=O)C(=Cc2ccc(SC3CCCCC3)o2)C(=O)N1` was 22.4 µM (active); that for `CCCCCCCCN1C(=O)[C@H](CC(=O)NCCc2ccccc2OC)C[C@@]2(C(=O)OC)CCCCC=C12` was 25.1 µM (active); that for `CN1CCc2cc3c(cc2[C@@H]1O)OCO3` was “inactive”. On to `CC(=O)C12CC(C)=C(C)CC1CC1C3CCC4=CC(=O)CCC4(C)C3CCC12C` (stereo not given), for which the Potency result was “inactive”. On to `ClCCN(CCCl)c1ccc(-n2cnc3c(Cl)ncnc32)cc1`, for which the Potency was 35.5 µM (active). To `COc1ccc2c(c1)NP(=S)(Oc1ccccc1)N2` (stereo not given) belongs “inactive”. With `C/C(NCc1cccnc1)=C1/C(=O)NC(=O)N(c2ccc(Cl)cc2)C1=O`, the Potency entry was “inactive”. Consider `O=C(c1ccc(C(F)(F)F)cc1)C1CCCN(Cc2ccncc2)C1` (stereo not given), for which the Potency result was “inactive”. Regarding `COc1ccc(CC(N)c2csc(NC(=O)Nc3ccccc3Oc3ccccc3)n2)cc1` (stereo not given), the Potency was 39.8 µM (active).

As to `COCCCn1c(N)c(C(=O)OC(C)COC)c2nc3ccccc3nc21` (stereo not given), the Potency result is “inactive”. As for `O=c1c2ccccc2nc(/C=C/c2ccc(O)c(O)c2)n1-c1ccccc1`, the Potency result is “inactive”. Take `Oc1nc2ccccc2n1C1CCN(C(c2cc3ccccc3o2)c2nnnn2Cc2ccccc2)CC1` (stereo not given): the Potency was 10 µM (active). `CC/C(=C(\c1ccc(O)cc1)c1ccc(OCCN(C)C)cc1)c1ccccc1`: the Potency was 39.8 µM (active). As to `CCOP(=O)(OCC)c1nc(-c2cccc3ccccc23)oc1N1CCOCC1`, the Potency result was “inactive”.

For `N#CC1=C(N)Oc2c(c(=O)oc3ccccc23)C1c1ccc([N+](=O)[O-])o1` (stereo not given), the Potency entry is “inactive”. As for `COc1ccc(-n2nnnc2C(c2ccccc2OC(F)(F)F)N2CCC3(CC2)C(=O)NCN3c2ccccc2)cc1` (stereo not given), the Potency was 39.8 µM (active). On to `O=C(NN1C(=O)C2C3C=CC(C4CC34)C2C1=O)c1cccc(Br)c1` (stereo not given), for which the Potency result is “inactive”. As for `Cc1ccc(CN2CCCC(C(=O)c3cccc(C(F)(F)F)c3)C2)o1` (stereo not given), the Potency result is “inactive”. In the case of `C=CCn1c(=O)/c(=C\c2ccccn2)s/c1=C(/C#N)C(=O)NCC1CCCO1` (stereo not given), the Potency result was “inactive”.

Turning to `COC(=O)C1=C(c2cccc(OCc3ccccc3)c2)C[C@@H]2CC[C@H]1N2C(=O)NC1CCN(Cc2ccccc2)CC1`, the Potency is 22.4 µM (active).

As to `COCCNC(=O)c1c(NC(=O)c2ccc(Br)o2)n(Cc2ccccc2)c2nc3ccccc3nc12`, the Potency entry is “inactive”. As for `CCc1ccc2c(c1)Sc1ccccc1CC2N1CCN(C)CC1` (stereo not given), the Potency entry is “inactive”. To `O=C1NC(=O)N(Cc2ccccc2)C(=O)/C1=C/NNC(=O)c1ccncc1` belongs “inactive”; to `COc1ccc(OCC(=O)N2CCN(C/C=C/c3ccccc3)CC2)cc1`, “inactive”.

For the molecule `COc1ccc(-n2c(/C=C/c3ccc(O)c(O)c3)nc3ccccc3c2=O)cc1`, the Potency result is “inactive”.

Consider `COc1ccc(NC(=O)c2cccn(Cc3ccc(Cl)cc3)c2=O)c(OC)c1`, for which the Potency entry was “inactive”. Consider `O=C(NCc1ccccc1)c1cccn(Cc2cccc(Cl)c2)c1=O`, for which the Potency result is “inactive”. In the case of `Cc1ccc(-c2cc(-c3ccc(C)cc3)[n+](-c3ccccc3)c(-c3ccc(C)cc3)c2)cc1`, the Potency was 17.8 µM (active). Regarding `Cc1cc(=O)oc2cc3c(cc12)CCCN3`, the Potency entry was “inactive”. Turning to `CN(Cc1ccc(OC(F)F)cc1)Cc1nc(O)c2cc(Br)cc(Br)c2n1`, the Potency entry was “inactive”.

In the case of `CCCNC(=O)c1c(N)n(Cc2ccco2)c2nc3ccccc3nc12`, the Potency entry is “inactive”. `CCN(C(=O)COC(=O)c1cn(C)c2ccccc12)c1ccc(F)cc1`: the Potency result is “inactive”. For `Cc1cnc(SCc2ccccn2)nc1C1CCCN(C(=O)c2scc3c2CCCC3)C1` (stereo not given), the Potency is 25.1 µM (active). Turning to `COc1cccc(C(c2nnnn2Cc2ccccc2)N2CCC3(CC2)C(=O)NCN3c2ccccc2)c1OC` (stereo not given), the Potency was 39.8 µM (active). In the case of `Clc1ccc(C(Cn2ccnc2)OCc2csc3c(Cl)cccc23)c(Cl)c1` (stereo not given), the Potency is 28.2 µM (active).

Consider `Cc1sc2ncnc(N3CCC(C(=O)Nc4ccc(C#N)c(Cl)c4)CC3)c2c1C`, for which the Potency was 39.8 µM (active). With `CC(=O)OC(C)(C)/C=C/C(=O)C(C)(O)C1C(O)CC2(C)C3CC=C4C(CC(O)C(=O)C4(C)C)C3(C)C(=O)CC12C` (stereo not given), the Potency was 0.189 µM (active). To `O=C(NNC(=O)C12CC3CC(CC(C3)C1)C2)c1ccccc1F` belongs “inactive”; to `COCCCn1c(N)c(C(=O)NCc2ccco2)c2nc3ccccc3nc21`, “inactive”; to `NNC(=O)CN1C(=O)CN=C(c2ccccc2)c2cc(Br)ccc21`, “inactive”. On to `Cc1ccc(OCCOc2cccc(C=C3C(=O)NC(=O)NC3=O)c2)cc1`, for which the Potency result was “inactive”. Turning to `Cc1ccccc1CN1Cc2cnnn2-c2ccccc2C1C#N` (stereo not given), the Potency was 17.8 µM (active).

As to `CCCCn1c(NC(=O)c2ccco2)c(C(=O)OCC)c2nc3ccccc3nc21`, the Potency result is “inactive”.

Turning to `Cc1cccc(N2C(=O)NC(=O)/C(=C/c3cc4c(cc3[N+](=O)[O-])OCO4)C2=O)c1`, the Potency entry is “inactive”. Consider `O=C(NC1CCCCC1)N1Cc2cc(-c3ccccc3)ccc2-n2nncc2C1`, for which the Potency is 39.8 µM (active). As to `Cc1cc(N(CCCl)CCCl)ccc1C=Cc1ccncn1`, the Potency result is “inactive”. As to `CCC(=O)N1N=C2C3CCN(CC3)C2C1c1ccc(C)cc1` (stereo not given), the Potency result is “inactive”.

Consider `O=C1NC(=O)N(CCc2ccccc2)C(=O)/C1=C\NN1CCOCC1`, for which the Potency entry is “inactive”. Take `COc1ccc(-c2c/c(=N\CCC(=O)O)c3cc(C)ccc3o2)cc1`: the Potency result was “inactive”. For `COP(=O)(OC)c1nc(-c2cccc3ccccc23)oc1N1CCCCC1`, the Potency entry is “inactive”. On to `O=C(Nc1c(Cl)cccc1Cl)Oc1cccc2cccnc12`, for which the Potency result was “inactive”. For the molecule `CC(C)Sc1nc2[nH]cnc(N)c-2n1`, the Potency result is “inactive”. Turning to `CCCCCc1nc2c(c(=O)c3ccccc3n2C)c(=O)n1C1CCCCCC1`, the Potency was 31.6 µM (active).

For `CCOP(=O)(OCC)c1nc(-c2ccc(F)cc2)oc1NCc1ccccc1`, the Potency result is “inactive”. As to `Oc1nc2ccccc2n1C1CCN(C(CCc2ccccc2)c2nnnn2C2CCCCC2)CC1` (stereo not given), the Potency is 39.8 µM (active). To `CC(Cc1ccccc1)NC(=O)CCCCC(=O)NC(C)Cc1ccccc1` (stereo not given) belongs “inactive”. As for `Clc1cccc(N2Cc3cc(-c4ccccc4)ccc3-n3nncc3C2)c1`, the Potency was 39.8 µM (active). For `C[n+]1c2cc(N)ccc2cc2ccc(N)cc21`, the Potency entry was “inactive”. The value for `CCOc1ccc(C(=O)Nc2cccc(C(=O)OCc3cc(=O)n4nc(C5CC5)sc4n3)c2)cc1` was 3.55 µM (active); that for `Cc1cc(C)cc(N2C(=O)NC(=O)/C(=C\c3cc(C)n(C)c3C)C2=O)c1` was “inactive”. As for `O=[N+]([O-])c1ccc(Sc2nc3ccccc3o2)c([N+](=O)[O-])c1`, the Potency is 25.1 µM (active).

With `Oc1nc2ccccc2n1C1CCN(C(c2ccccc2)c2nnnn2-c2ccc3c(c2)OCCO3)CC1` (stereo not given), the Potency is 14.1 µM (active).

Turning to `CCCCN1C(=O)NC(=O)/C(=C(O)\C=C\c2c[nH]c3ccccc23)C1=O`, the Potency entry is “inactive”.

Take `CC[C@@]1(O)C(=O)OCc2c1cc1n(c2=O)Cc2cc3ccccc3nc2-1`: the Potency was 0.01 µM (active). To `CSCCC(c1nnnn1C1CCCCC1)N1CCC2(CC1)C(=O)NCN2c1ccccc1` (stereo not given) belongs 39.8 µM (active); to `CCCNC(=O)c1c(N)n(CC2CCCO2)c2nc3ccccc3nc12` (stereo not given), “inactive”.

For the molecule `O=C1NCN(c2ccccc2)C12CCN(C(c1cccs1)c1nnnn1Cc1ccccc1)CC2` (stereo not given), the Potency is 39.8 µM (active).

Take `Cc1c(CC(=O)N2C[C@H]3C[C@@H](C2)c2cccc(=O)n2C3)c(=O)oc2c(C)c(O)ccc12`: the Potency entry was “inactive”.

Turning to `COc1ccc(N2C(=O)NC(=O)/C(=C\c3c[nH]c4ccccc34)C2=O)cc1`, the Potency result is “inactive”. With `Clc1ccc2c(c1)C(OC1CN3CCC1CC3)c1ccccc1CS2` (stereo not given), the Potency is 28.2 µM (active).

Take `CC(C)OCC(O)CN1CC2C[C@@H](C1)Cn1c2cccc1=O` (stereo not given in full): the Potency result is “inactive”. As for `C=CCNC(=O)c1c(N)n(Cc2ccco2)c2nc3ccccc3nc12`, the Potency entry is “inactive”.

Turning to `O=[N+]([O-])c1ccc(N2CCOCC2)c2cccnc12`, the Potency result is “inactive”. On to `CN(C)c1c([N+](=O)[O-])cc(N2C(=O)C=CC2=O)cc1[N+](=O)[O-]`, for which the Potency was 25.1 µM (active).

Take `O=C1C2(Cl)C3(Cl)C4(Cl)C(Cl)(Cl)C5(Cl)C3(Cl)C1(Cl)C5(Cl)C24Cl` (stereo not given): the Potency is 39.8 µM (active). As to `COc1ccc(N2C(=O)NC(=O)/C(=C(/C)NCCc3c[nH]c4ccccc34)C2=O)cc1`, the Potency result was “inactive”.
